This passage reports growth results from PubChem BioAssay (NCI).

Some test systems named below: NCI-H23 lung; NCI-H226 lung; NCI-H322M lung; HOP-62 NSCLC; NCI-H460 lung; HOP-92 NSCLC; NCI-H522 lung; A549/ATCC NSCLC; 786-0 renal; COLO 205 colon; DU-145 prostate; K-562 leukemia; MALME-3M melanoma; MDA-MB-231 breast; RXF 393 renal; SF-268 CNS; SF-295 CNS; SF-539 CNS; UACC-257 melanoma; M14 melanoma.
Common to all, as to test: NCI-60 one-dose screen, 48 h (100 = growth as untreated, 0 = no growth, -100 = all killed)
Holding throughout (conditions): 10 µM unless noted

This is part of a sample that, as a whole, favours compounds with a hit. Of some 83,000 tested, about 20% had one in any assay.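 Step 1: grow cells in 96-well plates. Step 2: add test compound at a single concentration. Step 3: incubate 48 h. Step 4: record percent growth.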 Unmarked numbers belong to inactive results. Activity calls are given as the source filed them. How the source made its calls: active means growth percent below 10; inactive means the rest.

For `COc1ccc(Sc2[nH]c(C(C)=O)c3ccccc23)cc1`, the growth in the experiment on NCI-H23 lung was 82.6%; in the experiment with NCI-H226 lung, 69.8%; in the experiment with NCI-H322M lung, 76.7%; with HOP-62 NSCLC, 83.7%; in the experiment on NCI-H460 lung, 20.4%; with HOP-92 NSCLC, 65.8%. Also, the growth with NCI-H522 lung is -7.2% (active); in the experiment on A549/ATCC NSCLC, 23%; with 786-0 renal, 92.2%; in the experiment with COLO 205 colon, -31.2% (active); with DU-145 prostate it was 89.4%; with K-562 leukemia it was 11.9%. Besides, the growth in the experiment on MALME-3M melanoma is 74%; with MDA-MB-231 breast, 83.3%; with RXF 393 renal, 69.1%; with SF-268 CNS, 73.2%; in the experiment with SF-295 CNS, 93.4%; in the experiment with SF-539 CNS, 72.2%. Further, the growth is 84.1% in the experiment on UACC-257 melanoma and 62.3% with M14 melanoma.
Take `Cc1[nH]c(N=Nc2ccccc2)nc1N=Nc1ccccc1`: the growth in the experiment on NCI-H23 lung was 36.3%; with NCI-H226 lung, 12.7%; with NCI-H322M lung, 39%; in the experiment on HOP-62 NSCLC it was 36.5%; in the experiment on NCI-H460 lung it was 16.2%; in the experiment on HOP-92 NSCLC it was 40.3%. Moreover, the growth in the experiment on NCI-H522 lung is -17.5% (active); in the experiment with A549/ATCC NSCLC it was 27%; in the experiment with 786-0 renal, 6.21% (active); in the experiment on COLO 205 colon it was 17.2%; with DU-145 prostate, 33.6%; in the experiment on K-562 leukemia, 23.6%. The growth in the experiment with MALME-3M melanoma was 30.2%; in the experiment on MDA-MB-231 breast, 38.1%; with RXF 393 renal it was -31.9% (active); in the experiment with SF-268 CNS it was 19.2%; with SF-295 CNS, 17.4%; in the experiment with SF-539 CNS it was 6.93% (active). The growth was -42.4% (active) in the experiment with UACC-257 melanoma and 3.54% (active) with M14 melanoma.
For the compound `COc1ccc([C@H]2[C@@H](F)C(=O)N2c2cc(OC)c(OC)c(OC)c2)cc1F`, the growth with NCI-H23 lung was 21.3%; in the experiment on NCI-H226 lung it was 59%; in the experiment on NCI-H322M lung, 46.4%; with HOP-62 NSCLC it was 31.8%; in the experiment on NCI-H460 lung, 7.06% (active); in the experiment with HOP-92 NSCLC, 32.3%. Besides, the growth with NCI-H522 lung was -8.46% (active); in the experiment on A549/ATCC NSCLC it was 15.3%; with 786-0 renal it was 22.9%; in the experiment on COLO 205 colon, -68% (active); in the experiment on DU-145 prostate it was 9.46% (active); in the experiment with K-562 leukemia it was 9.45% (active). Besides, the growth was 74% in the experiment with MALME-3M melanoma; 19.6% in the experiment with MDA-MB-231 breast; 28.8% with RXF 393 renal; 33.1% with SF-268 CNS; 18.6% with SF-295 CNS; 4.17% (active) with SF-539 CNS. For the same compound, the growth in the experiment on UACC-257 melanoma is 38.7%; in the experiment on M14 melanoma it was 1.91% (active).
`Cc1nccc2c3ccc(OCc4cn(-c5ccc(Br)cc5)nn4)cc3n(CC(C)C)c12`: the growth was 40.1% with NCI-H23 lung; 58.1% in the experiment on NCI-H226 lung; 90.6% in the experiment on NCI-H322M lung; 65.8% in the experiment on HOP-62 NSCLC; 44.3% in the experiment with NCI-H460 lung; 16.4% with HOP-92 NSCLC. Also, the growth was 26.5% in the experiment with NCI-H522 lung; 41.1% in the experiment on A549/ATCC NSCLC; 28.5% in the experiment on 786-0 renal; 15.1% in the experiment on COLO 205 colon; 76% in the experiment with DU-145 prostate; 14.8% with K-562 leukemia. In addition, the growth was 51.1% in the experiment on MALME-3M melanoma; 46.9% with MDA-MB-231 breast; 46.1% in the experiment with RXF 393 renal; 68.4% with SF-268 CNS; 40% with SF-295 CNS; 61.4% with SF-539 CNS. Further, the growth is 27.3% in the experiment with UACC-257 melanoma and 42.6% with M14 melanoma.
For the compound `CCOC(=O)/C(=C/c1c(-c2ccccc2)[nH]c2ccccc12)C(=O)c1ccc(Cl)cc1`, the growth with NCI-H23 lung was 55%; with NCI-H226 lung it was 71.3%; with NCI-H322M lung, 78.6%; with HOP-62 NSCLC, 48%; with NCI-H460 lung, 33.1%; in the experiment with HOP-92 NSCLC, 13.5%. The growth in the experiment on NCI-H522 lung was 19.8%; in the experiment with A549/ATCC NSCLC, 39.6%; in the experiment with 786-0 renal, 26.5%; in the experiment on COLO 205 colon, 63.2%; in the experiment on DU-145 prostate, 65.9%; with K-562 leukemia, 5.66% (active). In addition, the growth in the experiment with MALME-3M melanoma is 92.8%; in the experiment on MDA-MB-231 breast it was 63%; in the experiment on RXF 393 renal, 54.3%; with SF-268 CNS it was 56.1%; in the experiment on SF-295 CNS, -15.3% (active); in the experiment on SF-539 CNS it was 81.5%. Further, the values for the growth in the experiment on UACC-257 melanoma and in the experiment with M14 melanoma were 77.2% and 39.5%, respectively.
Consider `CN(C)CSc1nc2ccccc2s1`, for which the growth in the experiment on NCI-H23 lung was 92.9%; in the experiment with NCI-H226 lung it was 95.1%; in the experiment on NCI-H322M lung, 94.8%; in the experiment with HOP-62 NSCLC it was 88%; with NCI-H460 lung, 109%; in the experiment with HOP-92 NSCLC it was 78.7%. For the same compound, the growth was 91.5% in the experiment with NCI-H522 lung; 101% in the experiment with A549/ATCC NSCLC; 95.4% in the experiment on 786-0 renal; 91.6% in the experiment with COLO 205 colon; 105% in the experiment with DU-145 prostate; 119% in the experiment with K-562 leukemia. In addition, the growth is 86.7% with MALME-3M melanoma; 91.7% with MDA-MB-231 breast; 106% with RXF 393 renal; 101% in the experiment on SF-268 CNS; 92.8% with SF-295 CNS; 94.2% in the experiment on SF-539 CNS. In addition, the growth with UACC-257 melanoma was 113%; in the experiment with M14 melanoma, 88.8%.
Regarding `Cc1c(Cl)cccc1NC(=O)c1sc2nc3c(cc2c1N)CCCCC3`, the growth was 48% in the experiment on NCI-H23 lung; 71.6% with NCI-H226 lung; 49.8% in the experiment with NCI-H322M lung; 43.2% in the experiment on HOP-62 NSCLC; 16.4% with NCI-H460 lung; 37.8% in the experiment with HOP-92 NSCLC. The growth in the experiment with NCI-H522 lung is 10%; in the experiment on A549/ATCC NSCLC it was 34.5%; in the experiment with 786-0 renal, 32.1%; with COLO 205 colon it was 9.8% (active); in the experiment on DU-145 prostate it was 15.6%; with K-562 leukemia, 8.36% (active). The growth is 68.9% in the experiment on MALME-3M melanoma; 48.4% in the experiment on MDA-MB-231 breast; 22.8% in the experiment with RXF 393 renal; 54.2% in the experiment with SF-268 CNS; 32% in the experiment on SF-295 CNS; 13.9% in the experiment on SF-539 CNS. Besides, the growth in the experiment with UACC-257 melanoma is 67%; in the experiment on M14 melanoma it was 2.84% (active).
